From PubChem
In the library only some 1.3% were active in any assay of this set; here they are far more common.
IDE act: human IDE activators in live cells, primary screen, fluorescence polarization, HEK cells, FAbeta-B substrate; Insulin-degrading enzyme (Homo sapiens), P14735; FAbeta-B cleavage; 0% vehicle, 100% cell-free pure enzyme wells; activation, % at 5.96 µM; hit rate 0.073% among 340,000;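 active means activation above the mean of all tested compounds plus 3 SD, set per screening campaign, cut at about 17% in these data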
Target sequence (P14735 whole entry, looked up): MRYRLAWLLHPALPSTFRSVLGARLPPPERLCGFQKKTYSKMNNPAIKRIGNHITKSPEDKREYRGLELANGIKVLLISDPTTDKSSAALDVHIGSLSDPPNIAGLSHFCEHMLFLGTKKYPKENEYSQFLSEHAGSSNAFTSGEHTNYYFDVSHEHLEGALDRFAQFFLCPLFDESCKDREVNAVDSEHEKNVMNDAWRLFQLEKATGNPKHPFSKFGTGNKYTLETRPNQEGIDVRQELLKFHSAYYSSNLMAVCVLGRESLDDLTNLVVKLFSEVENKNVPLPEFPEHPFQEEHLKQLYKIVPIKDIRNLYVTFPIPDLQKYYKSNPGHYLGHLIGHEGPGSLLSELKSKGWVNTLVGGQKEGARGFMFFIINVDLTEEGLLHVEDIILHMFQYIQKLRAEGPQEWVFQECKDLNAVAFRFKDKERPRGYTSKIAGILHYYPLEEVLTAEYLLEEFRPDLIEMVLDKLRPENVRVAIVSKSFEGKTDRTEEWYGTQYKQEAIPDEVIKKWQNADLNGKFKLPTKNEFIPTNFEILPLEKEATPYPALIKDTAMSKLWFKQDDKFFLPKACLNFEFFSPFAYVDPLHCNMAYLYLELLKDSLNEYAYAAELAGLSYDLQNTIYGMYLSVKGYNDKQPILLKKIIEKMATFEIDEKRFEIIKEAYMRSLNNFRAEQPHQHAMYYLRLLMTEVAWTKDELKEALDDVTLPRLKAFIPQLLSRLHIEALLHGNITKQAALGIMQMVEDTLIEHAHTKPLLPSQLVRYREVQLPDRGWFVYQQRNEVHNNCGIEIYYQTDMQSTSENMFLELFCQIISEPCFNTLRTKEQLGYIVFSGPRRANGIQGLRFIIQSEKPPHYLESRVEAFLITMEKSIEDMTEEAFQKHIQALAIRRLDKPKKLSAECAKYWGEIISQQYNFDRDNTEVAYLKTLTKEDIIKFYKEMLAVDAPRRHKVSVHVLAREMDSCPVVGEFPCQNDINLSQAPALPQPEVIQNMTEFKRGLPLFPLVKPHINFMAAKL
PKA-R1A act: activators of PKA-R1A holoenzyme, primary screen, biochemical, fluorescence polarization, Cy5-IP20, bovine R1A, mouse PKAc; cAMP-dependent protein kinase type I-alpha regulatory subunit (Bos taurus) + …; PKA-R1A dissociation; scaled: DMSO 0%, 113 µM cGMP 100%; activation, % at 11.4 µM; hit rate 0.083% among 340,000; AID 504707, 2011;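 active means percent activation above the mean of all tested compounds plus 3 SD, cut at about 19% in these data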;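 further: higher means more PKAc released from R1A so a rise in polarization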
IDE cell inh: human IDE inhibitors in live cells, primary screen, fluorescence polarization, HEK cells, FAbetaB substrate | AID 434962, 2010 | FAbetaB cleavage | hit rate 0.41% among 320,000 | inhibition, % at 5.59 µM;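 active means percent inhibition above the average of all tested compounds plus 3 SD, set per screening campaign, cut at about 16% in these data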;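 further: IDE supplied by intact live HEK cells; FP after avidin binding of uncleaved biotin substrate so inhibition keeps polarization high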
eLon inh: inhibitors of E. coli Lon protease, primary screen, biochemical, fluorescence polarization. inhibition, % at 7.94 µM. purified E. coli Lon protease. P0A9M0. AID 602123, 2011. hit rate 0.42% among 360,000; in the data active means inhibition above about 13%, passing the limit was not always enough
Rin1 Abl inh: inhibitors of Rin1-Abl protein binding, primary screen, biochemical, TR-FRET. inhibition, % at 7.35 µM. hit rate 0.4% among 360,000; in the data active means inhibition above about 5%, passing the limit was not always enough
PKA-R2B activ: activators of PKA-R2B holoenzyme, primary screen, biochemical, fluorescence polarization, Cy5-IP20, human | activation, % at 11.4 µM | AID 504700, 2011 | hit rate 0.079% among 340,000 | cAMP-dependent protein kinase catalytic subunit beta (Homo sapiens) + cAMP-dependent … | PKA-R2B holoenzyme dissociation; R2B truncated from residue 108, S112A mutant; 0% DMSO only, 100% 113 µM cGMP;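 active means activation above a cutoff set at the mean over all compounds plus 3 SD, cut at about 18% in these data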;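 further: higher means more holoenzyme dissociation and a rise in polarization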
Rin1-Abl confirm: Rin1-Abl binding inhibitor retest, confirmation, biochemical, TR-FRET; shares compounds with Rin1 Abl inh; purified proteins; inhibition, % at 7.35 µM; hit rate 49% among 1,300
GFP quencher: GFP fluorescence inhibitors and quenchers, artefact control for Rin1-Abl interaction inhibitor project, biochemical; inhibition, % at 6.75 µM; inhibitors/quenchers counterscreen; shares compounds with Rin1 Abl inh; hit rate 8.5% among 1,300;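 further: ABL1-eGFP fusion protein alone without its partner RIN1-SBP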
eLon confirm: E. coli Lon protease inhibitor retest, confirmation, biochemical, fluorescence polarization; purified E. coli Lon; hit rate 31% among 1,400; inhibition, % at 7.94 µM; shares compounds with eLon inh; AID 602230, 2012; in the data active means inhibition above about 16%
A number is an active result. Unless noted, no stated cut-off is given here; in the data, active means inhibition above about 6.5%; inactive means the rest.

For CCCNC(=O)c1ccc2c(=O)c(O)c(-c3ccsc3)[nH]c2c1 the results were IDE act inactive, PKA-R1A act inactive, IDE cell inh inactive, eLon inh active, Rin1 Abl inh inactive, PKA-R2B activ inactive and eLon confirm 182.
`CCN(CC)S(=O)(=O)c1ccc(N2CCOCC2)c(NC(=O)c2cc3ccccc3o2)c1` gave PKA-R1A act inactive, eLon inh 30, Rin1 Abl inh inactive, PKA-R2B activ inactive and eLon confirm inactive.
Screening CC(=O)N1CCN(c2ccc(NCc3ccc4c(c3)OCO4)cc2)CC1 returned IDE act inactive, PKA-R1A act inactive, IDE cell inh inactive, eLon inh inactive, Rin1 Abl inh inactive and PKA-R2B activ inactive.
For Cn1c(NC(=O)c2ccco2)cc(=O)n(C)c1=O the results were IDE act inactive, PKA-R1A act inactive, IDE cell inh inactive, eLon inh inactive, Rin1 Abl inh inactive and PKA-R2B activ inactive.
O=C1C(=Cc2ccccc2[N+](=O)[O-])Cc2ccccc21 was read as PKA-R1A act inactive, eLon inh inactive, Rin1 Abl inh inactive and PKA-R2B activ inactive.
Screening Cc1nc(CCNC(=O)CC2C(=O)NCCN2CC(C)(C)C)nc2c1CCC2 (stereo unspecified) returned IDE act inactive, PKA-R1A act inactive, IDE cell inh inactive, eLon inh 22, Rin1 Abl inh inactive, PKA-R2B activ inactive and eLon confirm inactive.
CC(Sc1ccc(S(=O)(=O)N(C)C)cn1)C(=O)NC1CCCC1 (stereo unspecified) was read as IDE act inactive, PKA-R1A act inactive, IDE cell inh inactive, eLon inh 25, Rin1 Abl inh inactive, PKA-R2B activ inactive and eLon confirm inactive.
Screening Cc1cc(CN(C)C(=O)c2cc(COc3ccc(F)cc3Cl)on2)n[nH]1 returned IDE act inactive, PKA-R1A act inactive, IDE cell inh inactive, eLon inh 32, Rin1 Abl inh inactive, PKA-R2B activ inactive and eLon confirm inactive.
Screening Cc1c(NC(=O)c2cc(Br)ccc2Cl)cccc1-n1cnnn1 returned IDE act inactive, PKA-R1A act inactive, IDE cell inh inactive, eLon inh 20, Rin1 Abl inh inactive, PKA-R2B activ inactive and eLon confirm inactive.
`CC(=O)N/N=C/c1cc(C)n(-c2ccc(Br)cc2)c1C` gave IDE act inactive, PKA-R1A act inactive, IDE cell inh inactive, eLon inh inactive, Rin1 Abl inh inactive and PKA-R2B activ inactive.
Screening Cc1ccc(N2C(=O)c3cccc4c(C(=O)O)ccc(c34)C2=O)cc1 returned IDE cell inh inactive.
Screening O=C1/C(=C/c2cccc(F)c2)Oc2cc(O)ccc21 returned IDE act inactive, PKA-R1A act inactive, IDE cell inh inactive, eLon inh inactive, Rin1 Abl inh inactive and PKA-R2B activ inactive.
CC1CCN(c2ccc3c(c2)S(=O)(=O)c2cccc(C(=O)NC4CCCCC4)c2C3=O)CC1 was read as IDE act inactive, PKA-R1A act inactive, IDE cell inh inactive, eLon inh inactive, Rin1 Abl inh inactive and PKA-R2B activ inactive.
`NC(=O)c1nsc(C(=O)N(c2ccccc2F)C(C(=O)NCc2ccc(F)cc2)c2ccc(O)cc2)c1N` (stereo unspecified) gave IDE act inactive, PKA-R1A act inactive, IDE cell inh inactive, eLon inh inactive, Rin1 Abl inh inactive and PKA-R2B activ inactive.
For COc1ccc(-c2nc(C#N)c(NC(C)C)o2)cc1 the results were IDE act inactive, PKA-R1A act inactive, IDE cell inh inactive, eLon inh inactive, Rin1 Abl inh inactive and PKA-R2B activ inactive.
`CC(Nc1cccc2ccccc12)C(=O)N/N=C/c1ccccn1` (stereo unspecified) gave IDE act inactive, PKA-R1A act inactive, IDE cell inh inactive, eLon inh 24, Rin1 Abl inh 11, PKA-R2B activ inactive, Rin1-Abl confirm inactive, GFP quencher inactive and eLon confirm inactive.
COc1cc(C(=O)NCc2ccccn2)ccc1OCc1c(C)noc1C was read as IDE act inactive, PKA-R1A act inactive, IDE cell inh inactive, eLon inh inactive, Rin1 Abl inh inactive and PKA-R2B activ inactive.
CC(C)=CCc1cc([C@@H]2COc3c(ccc4c3C=CC(C)(C)O4)C2)c(O)cc1O was read as IDE act inactive, PKA-R1A act inactive, IDE cell inh inactive, eLon inh inactive, Rin1 Abl inh inactive and PKA-R2B activ inactive.
Nc1nnc2cc(Br)ccc2n1 was read as PKA-R1A act inactive, eLon inh 66, Rin1 Abl inh inactive, PKA-R2B activ inactive and eLon confirm 33.
For COC(=O)CCCC1=CC2=C(c3ccccc3)C(=O)C(C)(OC(=O)C3CCCC3)C(=O)C2=CN1CCN1CCOCC1 (stereo unspecified) the results were IDE act inactive, PKA-R1A act inactive, IDE cell inh inactive, eLon inh 84, Rin1 Abl inh inactive, PKA-R2B activ inactive and eLon confirm 24.
For Fc1ccc2nc(Nc3ccccc3)sc2c1 the results were IDE act inactive, PKA-R1A act inactive, IDE cell inh inactive, eLon inh 15, Rin1 Abl inh inactive, PKA-R2B activ inactive and eLon confirm inactive.
For COc1cc(S(=O)(=O)NC2CCCC2)ccc1-n1cnnn1 the results were IDE act inactive, PKA-R1A act inactive, IDE cell inh inactive, eLon inh 22, Rin1 Abl inh inactive, PKA-R2B activ inactive and eLon confirm inactive.
For O=C(Nc1cccc(Cl)c1Cl)c1csc([C@@H]2O[C@H](CO)[C@H](O)[C@H](O)[C@H]2O)n1 the results were eLon inh 14.8, Rin1 Abl inh inactive and eLon confirm inactive.
